From PubChem BioAssay AID686979 (National Center for Advancing Translational Sciences (NCATS), 2013)
Among all 420,000 compounds or so, about 50,000 (12%) were called active. Inconclusive results (about 26%) are left out. This excerpt belongs to a sample that is enriched for actives. Values without a mark were called inactive. The call rests on the fitted dose curve; in most records, active means well fitted inhibition curve with a large enough effect; inconclusive means small, poorly fitted or top-dose-only effect; inactive means flat fitted curve, though single readings scatter.

experiment: qHTS for Inhibitors of human tyrosyl-DNA phosphodiesterase 1 (TDP1): qHTS in cells in presence of CPT; settings: chicken DT40 Tdp1-/-;hTDP1 cells + 20 nM CPT, ATP luminescence, 48 h; series mostly up to 46.2 µM; activity change, negative = growth inhibition: at the top concentration; further: nearly all actives have a fitted effect of over 55% in size
In short: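 Chicken DT40 Tdp1-/- cells stably complemented with human TDP1 were seeded at 400 cells/well in medium containing 20 nM camptothecin, exposed to pin-transferred compounds, and grown at 37 °C for at least 48 hr. Viability was read as ATP luminescence.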
On the % scale 0 is the no-effect control and ±100 the full control effect; potency means the concentration at half of the fitted maximal effect.

| SMILES | activity change, negative = growth inhibition | Potency |
| --- | --- | --- |
| Cc1ccc(CN2CCN(/N=C/c3ccco3)CC2)c(C)c1 | -24% | – |
| O=c1c2ccccc2nnn1CSc1nc2sc3c(c2c(=O)n1CC1CCCO1)CCC3 (stereo not given) | – | 16.4 µM (active) |
| O=C(NCc1ccccc1)[C@@H]1CSC2c3ccccc3C(=O)N21 (stereo not given in full) | -16.3% | – |
| Cc1cccc(N(Cc2ccccc2)C(=O)c2cc(S(=O)(=O)N3CCOCC3)ccc2F)c1 | – | 18.4 µM (active) |
| CCCOC1CCCN(Cc2cn(C)nc2-c2ccccc2F)C1 (stereo not given) | 17% | – |
| COc1ccc([N+](=O)[O-])cc1NC(=O)COC(=O)/C=C/c1ccco1 | -12% | – |
| COc1ccc(CNC(=O)[C@H](Cc2c[nH]c3ccccc23)NC(C)=O)cc1OC | 2.69% | – |
| COc1cc(NS(=O)(=O)c2ccc3ccccc3c2)c2ncccc2c1 | – | 8.2 µM (active) |
| CC1CCN(S(=O)(=O)c2ccc3[nH]c(=O)ccc3c2)CC1 | -2.79% | – |
| CCCc1cc(=O)[nH]c2nnc(SCC(=O)Nc3nnc(SCC)s3)n12 | 7.93% | – |
| COc1ccc(C(C(=O)NCC2CCCO2)N(C(=O)Cn2nnc3ccccc32)c2ccc(NC(C)=O)cc2)cc1OC (stereo not given) | -3.72% | – |
| CCCn1c(N)c(C(=O)CSc2nnc(-c3cccnc3)n2-c2ccc(C)cc2C)c(=O)[nH]c1=O | -6.68% | – |
| NC(=O)c1ccccc1N(Cc1ccccc1)S(=O)(=O)c1ccccc1 | 25.7% | – |
| Cn1c(=O)c2c(nc(OCc3cccnc3)n2Cc2ccccc2)n(C)c1=O | – | 11.6 µM (active) |
| CC(=O)Nc1cc(C(=O)N2CCc3c(Cl)cccc3C2)cc2ncn(CCc3ccccn3)c12 | -10.1% [at 9.04 µM] | – |
| O=C1c2ccccc2C(=O)c2c1cccc2N1CCN(CCO)CC1 | -17.2% | – |
| Nc1nonc1-c1nc2ccccc2n1Cc1ccc(F)cc1 | – | 16.4 µM (active) |
| CCn1c(/C=C/c2ccc([N+](=O)[O-])o2)nc2ccccc2c1=O | – | 1.3 µM (active) |
| CN(C)CCCNC(=O)c1ccc2[nH]c3ccccc3c2c1 | 1.83% | – |
| O=C(NCc1ccncc1)C1CCCN(S(=O)(=O)c2ccc(Br)cc2)C1 (stereo not given) | -26% | – |
| CN(Cc1ccccc1)C(=O)c1cccc(C(=O)N(C)Cc2ccccc2)c1 | -2.28% | – |
| O=C(NN=Cc1ccc([N+](=O)[O-])cc1)C1CC1 | -7.32% | – |
| O=C(O)c1cccc(NC(=O)c2cc(-c3cccc(Cl)c3)nc3ccccc23)c1 | 9.84% | – |
| COc1ccc(C(=O)CSc2c(C(C)C)cnc3c2c(=O)n(C)c(=O)n3C)cc1 | – | 16.4 µM (active) |
| CCOC(=O)C(Cc1ccc(N)cc1)N1C(=O)c2ccccc2C1=O (stereo not given) | -20.1% | – |

| SMILES | activity change, negative = growth inhibition | Potency |
| --- | --- | --- |
| Nc1nc(NC(=O)/C=C/c2ccc(F)cc2)nn1-c1ccccc1 | -18.1% | – |
| COc1ccc(/C=N/NC(=O)CNC(=O)c2ccc(S(=O)(=O)N3CCCC3)cc2)c(OC)c1 | -12.7% | – |
| O=C(CN1CCCCC1)NC(=O)Nc1ccccc1F | -11.1% | – |
| CCNC(=S)Nc1ccc(OC(F)(F)F)cc1 | -16% | – |
| COc1cccc(C(=O)NNS(=O)(=O)c2ccc(F)cc2)c1 | 0.492% | – |
| Cc1cc(O)c(C(c2ccccc2)N2CCN(c3ccccc3F)CC2)c(=O)n1Cc1ccco1 (stereo not given) | -9.48% | – |
| O=C(NCc1ccccc1)c1ccc2c(c1)nc1n2CCCCC1 | -4.9% | – |
| COc1cccc(NC(=O)NCc2ccc(F)cc2)c1 | 5.46% | – |
| O=C(NCCCN1CCOCC1)c1ccc(N2CCCC2)c([N+](=O)[O-])c1 | 13.4% | – |
| O=C(C1CCC1)N1CCN(c2ccccc2)CC1 | -15.3% | – |
| CCCOC(=O)c1c(NC(=O)c2cc3nc(-c4ccc(OC)cc4)cc(C(F)(F)F)n3n2)sc2c1CCCC2 | -5.48% | – |
| COc1cccc(CN2CCNC(=O)C2CC(=O)N(C)CCc2ccccn2)c1 (stereo not given) | 10.9% | – |
| COc1ccc(OCCn2ccnc2C)cc1 | 4.61% | – |
| CCC(C)(C)NC(=O)C1c2ccccc2Oc2ccccc21 | 1.24% | – |
| O=C(NCc1cc(F)cc(C(F)(F)F)c1)C1CCC(=O)N(C2CCCC2)C1 (stereo not given) | -11.8% | – |
| COCCN(C(=O)CSCc1ccc(C)cc1)c1c(N)n(CC(C)C)c(=O)[nH]c1=O | 9.75% | – |
| O=C(OCC(=O)N1CCOCC1)c1ccc(N2CCOCC2)c([N+](=O)[O-])c1 | 17.7% | – |
| Cc1ccccc1NC(=O)C1CCCN(C(=O)NCc2ccccc2)C1 (stereo not given) | -21% | – |
| CCC(C)[C@@H](C(=O)N1CCNCC1)n1cc(CCCCN)nn1 (stereo not given in full) | 10.6% | – |
| O=C(CCc1ccc(O)cc1)NN=Cc1cc(Br)ccc1O | – | 8.2 µM (active) |
| CCCCCCCC[n+]1cccc(C(=O)N2c3c(nc(N)[nH]c3=O)NC(C)C2C)c1 (stereo not given) | 2.22% | – |
| Cc1nc2nc(SCC(=O)NCc3ccco3)nn2c(C)c1Cc1ccccc1 | -19.4% | – |
| Cn1c(C(=O)N2CCC(C(=O)N3CCN(c4ccccc4)CC3)CC2)cc2sccc21 | – | 13 µM (active) |
| CC(C)(C)OC(=O)N/N=C/c1ccc(C(=O)O)cc1 | 5.2% | – |
| O=C(CN1CCN(c2ccccc2O)CC1)NC(=O)NCc1ccccc1 | -16.9% | – |
